Rows were chosen to be rich in hits. Some 12% of all compounds tested hit in one or more screens of this group.
Cycloheximide cs – counter-screen hit for Shiga toxin inhibitors, cycloheximide; cell reporter, cycloheximide protein synthesis inhibition counterscreen; max response, %; 12% of 300,000 active; AID 2314; in the data active means max response mostly above about 13%, no sharp cut-off; inactive means mostly below about 14%; further: read at 38.3 µM for the half of the compounds with a filed dose; 0% is about no effect
FMDV inh – blocks foot and mouth disease virus; 1.2% of 410,000 active; AID 1159524; Potency, µM (titrated, usually from 57.9 µM), without a hit: at the highest dose activity change, negative = inhibition, actives largely listed as inhibitors; FMDV antiviral cell-based qHTS; calls by dose curve; tested in HEK293T cells; further: read-out not given here; potency means the concentration at half of the fitted maximal effect; on the % scale 0 is the no-effect control and ±100 the full control effect; nearly all actives have a fitted effect of over 45% in size
Sm TGR block – inhibitors of Schistosoma mansoni thioredoxin glutathione reductase. Q962Y6. purified TGR, DTNB reduction, TNB absorbance 405 nm. Potency, µM (highest dose often 114 µM), inactives show at the top dose activity change, negative = inhibition, hits mostly inhibitors. 3% of 360,000 active. AID 485364; active means well fitted inhibition curve with a large enough effect; inconclusive means small, poorly fitted or top-dose-only effect; inactive means no such curve, though single readings can be large or run the other way; further: potency means the concentration at half of the fitted maximal effect; on the % scale 0 is the no-effect control and ±100 the full control effect; nearly all actives have a fitted effect of over 60% in size
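Kinetic colorimetric format: TGR-catalysed, NADPH-driven DTNB reduction monitored via TNB absorbance. Enzyme dispensed at 20 nM; compound exposure 15 min at room temperature before reaction start.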
Shiga toxin inh – blocks Shiga toxin action in Vero cells; Vero cells, Shiga toxin protein synthesis inhibition reporter; inhibition, % at 38.7 µM; 9.2% of 290,000 active; AID 2315; in the data active means inhibition mostly above about 28%, no sharp cut-off; inactive means mostly below about 43%; further: 0% is about no effect
* marks the source's active call; other numbers are inactive results; u = inconclusive; x = no result given.

SMILES	Cycloheximide cs	FMDV inh	Sm TGR block	Shiga toxin inh
COc1ccc(C(=O)CSc2nnc(-c3ccco3)c(-c3ccco3)n2)cc1	10	-2%	x	20
COc1ccccc1NS(=O)(=O)c1cccc(C(=O)N2CCN(C/C=C/c3ccccc3)CC2)c1	-2	-18%	-19%	-1
O=c1oc2ccccc2n1Cc1ccccc1	-5	-3%	9%	-8
CCS(=O)(=O)Nc1cc(C(=O)N2CCC[C@H]2CO)c2c(c1)nc(-c1ccccc1)n2C	x	3%	x	x
CCc1nnc(NC(=O)CSc2nc(C)c3c(c2C#N)CCCC3)s1	64*	-22%	-1%	56*
Cc1ccc(CSc2nnc(-c3ccccn3)n2N)cc1	23*	17%	4%	107*
Clc1cccc(-c2ccc(CNCc3ccccn3)o2)c1	32*	32%	13µM*	81*
O=C(CCCn1c(=O)c2ccccc2n(Cc2cccc(Cl)c2)c1=O)NCCc1ccc(Cl)cc1	x	-19%	9%	x
Cc1nc(-c2cccc(NC(=O)c3ccc(-n4nccc4C)cc3)c2)cs1	x	22µM*	-2%	x
CC1=C(C(=O)Nc2ccccc2)C(c2ccc(Br)cc2)n2nc(CCCO)nc2N1 (stereo not given)	x	-19%	1%	x
O=C(C(Cc1ccccc1)n1cccc1)N1CCc2ccccc21 (stereo not given)	3	0%	35µM*	4
CCn1nnc2cc(C(=O)Nc3cccc(Cl)c3C)ccc21	x	8%	1%	x
O=C1/C(=C\c2ccc(O)cc2)SC(=S)N1Cc1ccccc1	1	-20%	-17%	19
O=C(Nc1ccc(Cl)cc1)c1ccc(CN2CCc3ccccc3C2)cc1	19	-4%	-1%	15
COCCn1c(-c2ccccc2)nc2ccccc21	66*	59%	-6%	96*
O=[N+]([O-])c1ccc(/C=C/c2ccc3ccccc3n2)cc1	21*	-65%	6%	30
COc1ccccc1CNC(=O)CSc1ccsc1[N+](=O)[O-]	43*	36%	-27%	85*
Cc1ccc(NC(=O)CSc2nc3ccccc3c3nc(CCc4c(C)n[nH]c4C)nn23)c(C)c1	x	-17%	-5%	x
C/C(Cl)=C/CSc1nn2c(=O)c3ccccc3nc2s1	41*	26%	-10%	62*
COc1ccc(-c2cc(-c3ccco3)[nH]c(=O)c2C#N)cc1	8	-11%	3.2µM*	11
O=C(COC(=O)c1cncc(Br)c1)NC1CCCCC1	-6	-6%	-2%	2
COc1cc(NC(=O)Nc2cccc3cccnc23)cc(OC)c1OC	16*	-17%	34%	26
COc1cccc(NC(=S)N2CCC(c3ccc(C)cc3)C2)c1 (stereo not given)	30*	-2%	5%	82*
N#C/C(=C\c1cccc([N+](=O)[O-])c1)c1ccccn1	28*	-22%	-35%	55*
N#Cc1ccc(C[C@H](C(=O)O)N2C(=O)c3ccc(C(=O)O)cc3C2=O)cc1	-6	x	6%	-3
SMILES	Cycloheximide cs	FMDV inh	Sm TGR block	Shiga toxin inh
CC(/C=N/NC(=O)c1ccncc1)=C\c1ccccc1	23*	x	-3%	52*
Cc1cc(C)c(NC(=O)C2CSCCS2)c(C)c1 (stereo not given)	20*	43%	2%	57*
O=C(NC1=NCCS1)c1cc(Cl)ccc1Cl	4	7%	4%	-3
COc1ccc(C(=O)c2coc3ccc(OC(C)=O)cc23)cc1	27*	-45%	2%	72*
COc1ccc(OCCSc2n[nH]c(N)n2)cc1	31*	20%	8%	49
COC1=C[C@@H](C)C2CC3OC(=O)C[C@H]4C(C)=C(OC)C(=O)C([C@@]2(C)C1=O)[C@@]34C (stereo not given in full)	x	-3%	x	x
NC(=O)CSc1nnc(-c2ccccn2)n1N	0	1%	5%	36
C/C(=N\NC(=O)c1ccco1)c1ccc(C(=O)O)s1	50*	-19%	0%	80*
CCN(CC)S(=O)(=O)c1ccc2c(c1)N(CC(=O)Nc1cccc(C)c1C)C(=O)C1CCCN21 (stereo not given)	x	-4%	-3%	x
C(=C\c1ccc2ccccc2n1)/c1ccccc1	13	-84%	3%	16
